Drawing on PubChem BioAssay, this text covers composite z-score for 32 molecules.

This experiment has as its system Neuregulin-1 EGF-like domain. Nature of the experiment: binders of neuregulin-1 EGF-like domain, primary screen, biochemical, small-molecule microarray, 635 nm fluorescence (AID 1081).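 Note: binding of the protein to compounds printed on small-molecule microarray slides.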 The following applies: small-molecule microarray binding, higher = more signal.
Turning to `CC#CC(=O)Oc1ccc(Br)cc1C=CC(=O)OCC`, the composite z-score came out at 1.34.

With `CCCC(=O)N(CCc1c[nH]c2ccccc12)[C@@H]1CC(C(=O)NCCO)=C[C@H](Oc2c(I)cc(CO)cc2OC)[C@H]1O`, the composite z-score was 0.315. Under `COCCOC(=O)N1C(=O)[C@@]2(c3ccccc31)[C@H](C(=O)N1CCCCCCC1)[C@H]1C(=O)O[C@H](c3ccccc3)[C@H](c3ccccc3)N1[C@@H]2c1ccc(OCCO)cc1` stands 1.5.

`CCOC(=O)C[C@H]1[C@H](OC(=O)c2cc3ccccc3oc2=O)[C@@H](NC(=O)CC(C)C)c2cc(OCCCO)ccc2N1C(=O)c1ccccc1` had a composite z-score of 0.397.

Take `O=C1OCC=C[C@H]2OC34C=CCN(CCN5CCOCC5)C(=O)[C@H]3N(CCO)C(=O)[C@@H]4[C@@H]12` (some centres not stated): the composite z-score is 0.242. Under `COCC(=C=CC[C@H](O)c1cccc(OCCO)c1)CCO` stands 0.711; under `C#CCN1[C@H](/C=C/C2CC2)[C@H](Cc2ccccc2)OC(=O)[C@@H]1Cc1ccccc1`, 0.524. For the molecule `O[C@@H](Cc1ccccc1)[C@@H](/C=C/C1CC1)NCc1cccc(Cl)c1`, the composite z-score is -0.344. Next, `C=C(/C(=C/C[C@H](OC(C)=O)c1ccc(OCCO)cc1)c1cc(C(=O)OC)ccc1OC)C(C)C`: 0.376.

Turning to `CCCC[C@@H]1C[C@H]1[C@@H](NC(=O)c1cccnc1)c1ccc(Cl)cc1`, the composite z-score is -0.977. Next, `CC(C)[C@@H](C(=O)O)n1cc(C2(O)CCCCC2)nn1`: 0.451. Next, `CC(C)CCC[C@@H](C)[C@H]1CC[C@@]2(C)C3=C(CC[C@]12C)[C@@]1(C)CC[C@H](OC(=O)c2ccc(C(F)(F)F)nc2)C(C)(C)C1CC3` (some centres not stated): 0.198; `O=C1O[C@@H](c2ccccc2)[C@@H](c2ccccc2)N2[C@@H](c3ccc(OCCO)cc3)[C@]3(C(=O)Nc4ccc(C#CC5=CCCCC5)cc43)[C@@H](C(=O)N3CCCCCCC3)[C@H]12`: 1.26. Under `CC(C)NC(=O)[C@@]1(Cc2ccccc2I)c2ccccc2C(=O)N(Cc2ccccc2Cl)[C@H]1c1ccc(CO)cc1` stands 1.22; under `COc1ccc([Si](C)(C)[C@H]2[C@H](CCO)O[C@@]3(C(=O)N(Cc4ccccc4)c4ccc(N5CCCCC5=O)cc43)[C@@H]2C)cc1`, 0.909. `COc1ccc([C@H]2C[C@H]3C(Br)=C[C@@]2(CO)C(=O)[C@]32CO2)cc1` registered a composite z-score of -0.333. As for `CO[C@H]1O[C@H](CO)[C@@H](OC(=O)Nc2ccc(Oc3ccccc3)cc2)[C@H](OC(=O)Nc2ccc3c(c2)OCO3)[C@@H]1OC(=O)Nc1ccc2c(c1)OCO2`, the composite z-score came to 1.09. Under `O=C(NC1CC1)[C@@H]1c2ccccc2C(=O)N(C2Cc3ccccc3C2)[C@H]1c1ccc(CO)cc1` stands 0.807; under `CC(C)=CCCC(C)=CC(O)C1C=CC2C(=O)N(c3ccccc3)C(=O)C2N1Nc1ccc(C(C)C)cc1` (configuration not stated), 1.06; under `C=CC[C@]1(C(N)=O)N=C(c2ccc(OCCCO)cc2)O[C@H]1c1ccccc1`, 1.29. As for `COc1cc2c(cc1O)C(c1cccs1)N(Cc1cccc(OC(F)(F)F)c1)CC2` (configuration not stated), the composite z-score came out at 0.774.

The molecule `C=C(CCCC)C(=O)CC[C@@H](OC(C)=O)c1ccc(CO)o1` had a composite z-score of -0.0318. Next, `O=C(CS)NCCCCCNC(=O)[C@H]1C[C@H]2C(=O)NCC(=O)N2[C@H]1c1ccc(O)cc1`: -0.0307; `COC(=O)[C@H](Cc1ccccc1)N[C@H](/C=C/C1CC1)[C@@H](O)Cc1ccccc1`: -0.626; `C=C(CCCC)C(=O)CC[C@H](OC(=O)c1cccnc1)c1ccc(OCCO)cc1`: 0.761. Next, `O=C1O[C@@H](c2ccccc2)[C@@H](c2ccccc2)N2[C@@H](c3ccccc3OCCO)[C@]3(C(=O)Nc4ccc(C#CC5(O)CCCCCC5)cc43)[C@@H](C(=O)N3CCN(c4ncccn4)CC3)[C@H]12`: 1.2. Under `C=CCN1C(=O)[C@]2(O[C@H](CCO)[C@@H]([Si](C)(C)c3ccc(OC)cc3)[C@@H]2C)c2cc(N(C=O)c3ccccc3)ccc21` stands 0.903; under `C=C(C(=O)CC[C@H](OC(C)=O)c1ccccc1OCCO)C(C)C`, -0.862. On to `COC(=O)[C@@]1(Cc2ccc(OC)cc2)[C@H]2c3cc(C(=O)N4CCCC4)n(Cc4nc5ccccc5[nH]4)c3C[C@H]2CN1C(=O)c1ccccc1`, for which the composite z-score was found to be 1.14.

As for `CC(c1ccccc1)C(O)C1C=CC2C(=O)N(c3ccccc3)C(=O)C2N1Nc1ccccc1` (configuration not stated), the composite z-score is 1.34. For the molecule `CCCC[C@H]1C[C@@H]1[C@@H]1N(P(=O)(c2ccccc2)c2ccccc2)C[C@@](O)(c2ccccc2)CC12CC2`, the composite z-score worked out at 0.541. Next, `COCC(=C=CC[C@H](O)c1ccccc1OCCO)CCO`: 0.857.
